Compound activity (PubChem BioAssay)
UBC9 SUMO inh – blocks human SUMOylation mediated by UBC9. actives 0.36% (n = 290,000). inhibition, % at 35 µM. AID 2006. P63279. HTRF SUMOylation assay, SAE1/SAE2 + UBC9, in vitro; in the data active = inhibition above about 50%, passing the limit was not always enough
HGIII-sPLA2 inh – Inhibits HGIII-sPLA2 liposome hydrolysis, primary screen. AID 743126. QFRET BODIPY PC-A2 liposome hydrolysis, fluorescence. actives 0.56% (n = 370,000). Q9NZ20. inhibition, % at 12.2 µM;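 active = inhibition above mean plus 3 SD of compounds lying within the high and low control bounds, cut at about 19% in these data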;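 note: 0% = median of test compound wells and 100% = no enzyme DMSO wells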
Target sequence (Q9NZ20 whole entry, looked up): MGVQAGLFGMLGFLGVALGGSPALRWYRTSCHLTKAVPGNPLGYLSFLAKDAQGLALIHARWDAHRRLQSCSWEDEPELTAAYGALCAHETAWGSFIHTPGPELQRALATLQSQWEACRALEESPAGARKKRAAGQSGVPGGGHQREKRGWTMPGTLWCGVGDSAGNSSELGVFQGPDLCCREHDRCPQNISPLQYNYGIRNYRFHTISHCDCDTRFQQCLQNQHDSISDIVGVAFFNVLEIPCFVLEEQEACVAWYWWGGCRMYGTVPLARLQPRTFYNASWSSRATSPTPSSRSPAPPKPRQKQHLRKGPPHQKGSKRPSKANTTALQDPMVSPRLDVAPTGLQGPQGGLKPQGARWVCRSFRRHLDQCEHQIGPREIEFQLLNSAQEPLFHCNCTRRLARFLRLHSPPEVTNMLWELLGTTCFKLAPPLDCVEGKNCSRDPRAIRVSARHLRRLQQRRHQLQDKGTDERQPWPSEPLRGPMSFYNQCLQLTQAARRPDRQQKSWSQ
GRIN3A LBD mod – modulates the human NR3A ligand-binding domain; NR3A LBD differential scanning fluorimetry, Tm shift; 0% = protein alone, 100% = glycine-bound protein; Tm shift relative to glycine control, % at 25 µM; actives 2.5% (n = 340,000); AID 1259313;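 active = melting temperature shift of at least 10% of the positive control shift, at one fixed dose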
UBC13 inh – blocks human UBC13 polyubiquitin chain formation | TR-FRET | inhibition, % at 20 µM | actives 0.47% (n = 330,000); in the data active = inhibition above about 45%, passing the limit was not always enough
Starred values were filed as active, the others as inactive; . = not tested or not shown. A selection: hits, their analogues and other compounds. The true share with any hit is near 3.3%.

SMILES	UBC9 SUMO inh	HGIII-sPLA2 inh	GRIN3A LBD mod	UBC13 inh
CC(=O)c1cccc(NC(=O)CSc2ncc(C(=O)Nc3ccccc3)c(=O)n2C)c1	.	7	0	73*
COc1ccc(C(CCOC(=O)Oc2ccccc2)c2cc(OC)cc(OC)c2)cc1 (configuration not stated)	.	-17	.	.
O=C(OCCN1CCN(C2CN(Cc3cn(Cc4cccc(F)c4)nn3)S(=O)(=O)C2)CC1)c1cc2ccccc2o1 (configuration not stated)	.	3	.	.
COc1ccc(-c2ccnc(SCC(=O)c3ccc(OC)c(OC)c3)n2)cc1	3	-28	14*	-5
O=C(N[C@H](C(=O)N1CCC[C@H]1C(=O)NCc1ccccc1)c1ccccc1)c1ccccc1	.	4	.	.
CCCCOc1ccc(CONS(=O)(=O)c2ccc(NC(C)=O)cc2)cc1Cl	-42	-21	28*	7
O=c1[nH]c(Nc2ccccc2)cc2ccccc12	84*	1	-1	-43
Cc1ccc(S(=O)(=O)N(C)[C@H]2C[C@H]3c4cc(N5CCOCC5)ccc4CCN3C[C@H]2[C@H](C)O)cc1	.	3	.	.
O=C1C[C@@H](c2ccccc2)N=C2N(Cc3ccc4c(c3)OCO4)C/C(=C/c3ccccc3)N12	.	-3	.	.
CC1=NN(c2nc(-c3ccc(C)cc3)cs2)C(=O)C1N=Nc1ccc(C(N)=O)cc1 (configuration not stated)	18	1	27*	.
Cc1ccc(SC(C)C(=O)N2CCCC2)cc1 (configuration not stated)	5	-1	12*	5
CCCC[C@H](C(=O)N(C)c1cccc(OC)c1)[C@@H](O)c1ccc2ccccc2c1	.	-6	.	.
Cc1cccc(NC(=O)Nc2ccc3c(c2)CCC3)c1	8	1	16*	2
O=C(OCC(=O)c1c[nH]c2ccccc12)c1cc(S(=O)(=O)N2CCOCC2)ccc1F	.	-18	-3	-3
CCN(CC)C(=O)CC[C@@H]1CC[C@]2(CCCN(C(=O)C(C)(C)C)C2)O1	.	1	.	.
CCCCS(=O)(=O)Nc1ccc2cn[nH]c2c1	-4	-7	1	-11
c1ccc2c(-c3csc(-c4ccncc4)n3)c[nH]c2c1	10	-36	27*	18
CCC(C)N(C(=O)c1ccc(CNC(=O)c2cccc(Br)c2)cc1)C(C)CC (configuration not stated)	.	-17	.	.
CC1C=CC=CCCC=CC=CC=CC=CC(OC2O[C@H](C)[C@@H](O)[C@H](N)[C@@H]2O)CC(O)C(C(=O)O)C(O)CC(=O)CC(O)C(O)CCC(O)CC(O)CC(O)CC(=O)OC(C)C(C)C1O (some centres not stated)	.	-11	.	.
Cc1cc2c(=O)n(C)c(SCC(=O)Nc3ccc(F)cc3)nc2s1	.	11	0	.
COc1cccc(OCC(C)CN2CCC(C(O)(c3ccccc3)c3ccccc3)CC2)c1 (configuration not stated)	.	-17	.	.
Cc1ccc(NC(=O)c2cc(-c3ccccc3O)n[nH]2)cc1Cl	27	2	26*	-2
COc1ccccc1Oc1ccc2c(c1)C(=O)N(CC1CCCO1)C2=O (configuration not stated)	16	-3	12*	5
N#CCCn1[nH]c(-c2ccccc2)cc1=O	69*	10	-10	-6
Cc1ccc(NC(=O)/C(C#N)=C/c2cn(CC(=O)NCc3ccco3)c3ccccc23)cc1C	62*	-1	2	-12
SMILES	UBC9 SUMO inh	HGIII-sPLA2 inh	GRIN3A LBD mod	UBC13 inh
CCn1c(SCC(=O)Nc2ccccc2-c2ccccc2)nnc1-c1cnccn1	.	1	.	.
O=C(COC(=O)Cc1c[nH]c2ccccc12)Nc1ccccc1	-11	-75	-1	-5
CCOc1cc(/C=N/NC(=O)c2cc(C3CC3)[nH]n2)ccc1O	0	0	26*	-5
CCOc1ccc(C(C(=O)NCC2CCCO2)N(C(=O)c2snc(C(N)=O)c2N)c2ccc(F)cc2)cc1 (configuration not stated)	6	-2	-4	17
C/C(=N\OC(=O)c1cccc(C)c1)c1sc(-c2ccccc2)nc1C	10	0	18*	14
O=S(=O)(N/N=C/c1ccccc1OCc1ccc(Cl)cc1)c1ccccc1	-10	-3	13*	-6
O=C(CCCN1C(=O)/C(=C\c2ccco2)SC1=S)Nc1ccc(O)cc1C(=O)O	.	-15	2	-17
CCCNC(=O)c1oc2ccc3c(c2c1C)C(=O)CC(C)(C)O3	10	2	633*	16
CCCCOCCCNC(=O)C[C@H]1C[C@@]2(C(=O)OC)C(=C[C@H](COCc3ccccc3)O[C@@H]2C)N(Cc2ccc(Cl)cc2Cl)C1=O	.	-18	.	.
CC(C)Oc1cccc(-c2n[nH]c(=S)n2N=Cc2ccc(OCc3ccccc3)cc2)c1	.	-20	.	.
c1ccc2c(Cn3nnc4ccccc43)cccc2c1	8	-8	11*	-2
O=C(CN1CCN(S(=O)(=O)c2ccc(Br)cc2)CC1)N/N=C/c1ccc(Cl)c([N+](=O)[O-])c1	-8	-15	10*	-1
Clc1ccc(CN2CCN(N=Cc3c4ccccc4cc4ccccc34)CC2)cc1	.	2	.	.
Cc1cc(C)c2nc(NC(=O)c3ccc([N+](=O)[O-])o3)sc2c1	13	-4	-1	-19
COc1ccc(CNC2CCC23CCC(C)CC3)cc1OC (configuration not stated)	.	-6	.	.
NS(=O)(=O)c1cc(C(=O)NC2CCSc3ccccc32)ccc1Cl (configuration not stated)	73*	-11	7	-3
O=C(Nc1ccc(Oc2ncnc3cc(Cl)ccc23)nc1)c1cccs1	-3	5	11*	-7
Cc1ccc(C)c(NC(=O)/C(C#N)=C/c2cn(CC(=O)NCc3ccco3)c3ccccc23)c1	54*	0	9	-15
CCOc1ccc(N=C2SC(C(=O)Nc3ccccc3C#N)C(N)=C2C(=O)Nc2ccc(Cl)cc2)cc1 (configuration not stated)	-10	-10	27*	3
O=C(Nc1ccc2nc(-c3ccccc3)[nH]c2c1)c1ccco1	2	1	10	13
